The campaign covered roughly 5,500 compounds. About 2,000 (36%) were called active. Roughly 18% stayed inconclusive and do not appear here. Rule as the data show it: active = normalized growth mostly below about 0.91 (no sharp cut-off); inconclusive = no clear call, values can overlap the other calls; inactive = mostly above about 0.92. The list shows a part of the results.
Assay: chemical genetic growth profiling, strain panel (AID 1159580);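 also: tested at 20 µM; growth read once vehicle control cultures reached saturation at 30 °C; 1 = growth at the plate median or of vehicle wells; lower values mean less growth of the strain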
Settings: growth OD

Measured: normalized growth

CN(C(=O)CN(CCO)CC(=O)N(C)C(C)(C)Cc1ccccc1)C(C)(C)Cc1ccccc1
inactive: S. cerevisiae deletion strains, locus YJR066W, strain TOR1, hits give low values 0.977 | S. cerevisiae deletion strains, locus YJR075W, strain HOC1, hits give low values 0.979 | S. cerevisiae deletion strains, locus YKL009W, strain mrt4, hits give low values 0.965 | S. cerevisiae deletion strains, locus YKL068W, hits give low values 0.979 | S. cerevisiae deletion strains, locus YKL085W, strain MDH1 (second series), hits give low values 0.971 | S. cerevisiae deletion strains, locus YKL085W, strain MDH1, hits give low values 0.971 | S. cerevisiae deletion strains, locus YKL160W, strain elf1, hits give low values 1.01 | S. cerevisiae deletion strains, locus YKL190W, strain CNB1, hits give low values 0.992 | S. cerevisiae deletion strains, locus YKR001C, strain vps1, hits give low values 0.998 | S. cerevisiae deletion strains, locus YKR026C, strain gcn3, hits give low values 1.02 | S. cerevisiae deletion strains, locus YKR091W, strain srl3, hits give low values 0.999 | S. cerevisiae deletion strains, locus YLL001W, strain dnm1, hits give low values 1.02 | S. cerevisiae deletion strains, locus YLL026W, hits give low values 1.02 | S. cerevisiae deletion strains, locus YLL041C, strain sdh2, hits give low values 1.01 | S. cerevisiae deletion strains, locus YLR027C, strain aat2, hits give low values 1.02 | S. cerevisiae deletion strains, locus YLR039C, strain RIC1, hits give low values 1.03 | S. cerevisiae deletion strains, locus YLR058C, strain SHM2, hits give low values 0.997 | S. cerevisiae deletion strains, locus YLR102C, strain apc9, hits give low values 0.986 | S. cerevisiae deletion strains, locus YLR113W, strain HOG1, hits give low values 0.987 | S. cerevisiae deletion strains, locus YLR221C, strain rsa3, hits give low values 0.993 | S. cerevisiae deletion strains, locus YLR258W, strain gsy2, hits give low values 1 | S. cerevisiae deletion strains, locus YLR262C, strain YPT6 (second series), hits give low values 1.03 | S. cerevisiae deletion strains, locus YLR262C, strain YPT6, hits give low values 1.02 | S. cerevisiae deletion strains, locus YLR268W, strain sec22, hits give low values 0.962 | S. cerevisiae deletion strains, locus YLR320W, strain mms22, hits give low values 0.99 | S. cerevisiae deletion strains, locus YLR330W, strain CHS5, hits give low values 0.984 | S. cerevisiae deletion strains, locus YLR342W, strain FKS1 (second series), hits give low values 0.985 | S. cerevisiae deletion strains, locus YLR342W, strain FKS1, hits give low values 1.01 | S. cerevisiae deletion strains, locus YLR357W, strain rsc2, hits give low values 1.01 | S. cerevisiae deletion strains, locus YLR370C, strain arc18, hits give low values 1.02 | S. cerevisiae deletion strains, locus YLR371W, strain rom2, hits give low values 0.978 | S. cerevisiae deletion strains, locus YLR384C, strain iki3, hits give low values 1.01 | S. cerevisiae deletion strains, locus YLR418C, strain cdc73, hits give low values 0.989 | S. cerevisiae deletion strains, locus YML016C, strain PPZ1, hits give low values 0.994 | S. cerevisiae deletion strains, locus YML032C, strain rad52, hits give low values 0.98 | S. cerevisiae deletion strains, locus YML120C, strain ndi1, hits give low values 1.02 | S. cerevisiae deletion strains, locus YML124C, strain tub3, hits give low values 0.989 | S. cerevisiae deletion strains, locus YMR058W, strain fet3, hits give low values 1.02 | S. cerevisiae deletion strains, locus YMR078C, strain ctf18, hits give low values 0.974 | S. cerevisiae deletion strains, locus YMR125W, strain sto1, hits give low values 1.02 | S. cerevisiae deletion strains, locus YMR129W, hits give low values 1.01 | S. cerevisiae deletion strains, locus YMR205C, strain PFK2, hits give low values 1 | S. cerevisiae deletion strains, locus YMR223W, strain ubp8, hits give low values 0.97 | S. cerevisiae deletion strains, locus YMR231W, strain pep5, hits give low values 1.01 | S. cerevisiae deletion strains, locus YMR263W, strain SAP30, hits give low values 0.995 | S. cerevisiae deletion strains, locus YMR307W, strain GAS1, hits give low values 0.835 | S. cerevisiae deletion strains, locus YNL067W, strain RPL9B, hits give low values 0.994 | S. cerevisiae deletion strains, locus YNL071W, strain lat1, hits give low values 1.01 | S. cerevisiae deletion strains, locus YNL153C, strain GIM3, hits give low values 1.03 | S. cerevisiae deletion strains, locus YNL183C, strain NPR1, hits give low values 0.944 | S. cerevisiae deletion strains, locus YNL209W, strain ssb2, hits give low values 1.01 | S. cerevisiae deletion strains, locus YNL233W, strain BNI4, hits give low values 0.987 | S. cerevisiae deletion strains, locus YNL248C, strain rpa49, hits give low values 1 | S. cerevisiae deletion strains, locus YNL250W, strain rad50, hits give low values 0.996 | S. cerevisiae deletion strains, locus YNL271C, strain bni1, hits give low values 0.982 | S. cerevisiae deletion strains, locus YNL298W, strain CLA4, hits give low values 0.983 | S. cerevisiae deletion strains, locus YNL307C, strain MCK1, hits give low values 0.99 | S. cerevisiae deletion strains, locus YNL322C, strain KRE1 (second series), hits give low values 1.01 | S. cerevisiae deletion strains, locus YNR049C, strain mso1, hits give low values 1.02 | S. cerevisiae deletion strains, locus YNR052C, strain pop2, hits give low values 0.972 | S. cerevisiae deletion strains, locus YOL006C, strain TOP1, hits give low values 1.05 | S. cerevisiae deletion strains, locus YOL012C, strain htz1 0.857 | S. cerevisiae deletion strains, locus YOL147C, strain pex11, hits give low values 0.987 | S. cerevisiae deletion strains, locus YOR001W, strain rrp6, hits give low values 0.992 | S. cerevisiae deletion strains, locus YOR061W, strain CKA2, hits give low values 0.992 | S. cerevisiae deletion strains, locus YOR069W, strain VPS5, hits give low values 0.991 | S. cerevisiae deletion strains, locus YOR070C, strain gyp1, hits give low values 1.02 | S. cerevisiae deletion strains, locus YOR080W, strain dia2, hits give low values 1.01 | S. cerevisiae deletion strains, locus YOR083W, strain WHI5, hits give low values 1 | S. cerevisiae deletion strains, locus YOR106W, strain vam3, hits give low values 1.02 | S. cerevisiae deletion strains, locus YOR136W, strain idh2, hits give low values 0.984 | S. cerevisiae deletion strains, locus YOR144C, strain elg1, hits give low values 0.99 | S. cerevisiae deletion strains, locus YOR184W, strain ser1, hits give low values 0.976 | S. cerevisiae deletion strains, locus YOR231W, strain MKK1, hits give low values 0.991 | S. cerevisiae deletion strains, locus YOR265W, strain rbl2, hits give low values 1.02 | S. cerevisiae deletion strains, locus YOR270C, strain vph1, hits give low values 1.09 | S. cerevisiae deletion strains, locus YOR290C, strain snf2, hits give low values 1.01 | S. cerevisiae deletion strains, locus YOR316C, strain cot1, hits give low values 0.971 | S. cerevisiae deletion strains, locus YPL051W, strain arl3, hits give low values 0.999 | S. cerevisiae deletion strains, locus YPL078C, strain atp4, hits give low values 1.01 | S. cerevisiae deletion strains, locus YPL106C, strain sse1, hits give low values 0.991 | S. cerevisiae deletion strains, locus YPL240C, strain hsp82, hits give low values 1 | S. cerevisiae deletion strains, locus YPL256C, strain CLN2, hits give low values 0.98 | S. cerevisiae deletion strains, locus YPR119W, strain clb2, hits give low values 0.974 | S. cerevisiae deletion strains, locus YPR141C, strain kar3, hits give low values 0.981 | S. cerevisiae deletion strains, locus YPR163C, strain tif3, hits give low values 0.969 | S. cerevisiae deletion strains, locus YPR167C, strain met16, hits give low values 0.969 | S. cerevisiae deletion strains, strain wtn01, hits give low values 0.985 | S. cerevisiae strains, strain wild type, hits give low values 0.991
